The values that follow come from PubChem BioAssay (NCI).

Compounds without any hit were thinned out: in the full panel of roughly 79,000, 15% have a hit. Unmarked numbers belong to inactive results. Calls of active or inactive are those of the source. Rule as the data show it: active = growth inhibition above about 70%; inactive = the rest.

Assay [1] can be described thus: NCI Yeast Anticancer Drug Screen. Data for the rad50 strain (AID 155).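 Also: 0% = growth of vehicle-only cultures of the same strain.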 As to conditions: S. cerevisiae rad50 strain growth inhibition, active compounds read high. Put shortly: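 Compounds were tested on a yeast strain with an engineered DNA damage repair alteration; the reported value is growth inhibition normalised to vehicle treatment.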
A short description of assay [2]: NCI Yeast Anticancer Drug Screen. Data for the mec2-1 strain (AID 157). As to conditions: S. cerevisiae mec2-1 strain, active compounds read high. Put shortly: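 Readout is yeast growth inhibition, normalised to vehicle-treated controls, in the mec2-1 strain exposed to compound.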
Assay [3] can be described thus: NCI Yeast Anticancer Drug Screen. Data for the sgs1 mgt1 strain (AID 161).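 Also: 0% = growth of cultures given vehicle only.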 To be noted: S. cerevisiae sgs1 mgt1 strain, active compounds read high. The method in brief:
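Compounds are added to genetically altered yeast, and growth is compared with cultures given vehicle alone to give percent inhibition.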

Assay [4] can be described thus: NCI Yeast Anticancer Drug Screen. Data for the cln2 rad14 strain (AID 165).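 Also: 0% = growth equal to vehicle treated cultures.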 To be noted: S. cerevisiae cln2 rad14 strain, active compounds read high. The method in brief: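 Relative to vehicle controls, growth inhibition of compound-treated cln2 rad14 yeast was recorded.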
Assay [5] can be described thus: NCI Yeast Anticancer Drug Screen. Data for the bub3 strain (AID 167). As to conditions: S. cerevisiae bub3 mutant strain, active compounds read high. The method in brief:
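Growth of a checkpoint-deficient yeast mutant is measured after compound exposure. Values represent inhibition relative to vehicle.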

Assay [6] in a line: NCI Yeast Anticancer Drug Screen. Data for the mlh1 rad18 strain (AID 175). To be noted: S. cerevisiae mlh1 rad18 strain growth inhibition, active compounds read high. The method in brief:
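Test agents were incubated with a yeast strain of defined genotype (DNA damage repair defect). Inhibition of growth was derived by comparison with vehicle-exposed cultures.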

[7] abbreviates: at 5.0 µM (retest, dose inferred, filed as 0.5).
The mark [8] stands for this setting: at 50.0 µM (retest, dose inferred, filed as 5.0).

As for `CCN(CC)Cc1cc(Nc2c3ccccc3nc3c2[nH]c2ccccc23)ccc1O`, the growth inhibition in assay [1] (setting [7]) was -6%; in assay [1] (setting [8]), 18%; in assay [1] (at 50.0 µM) it was 82.5% (active); in assay [2] (setting [7]), 3%; in assay [2] (setting [8]) it was 5%; in assay [2] (at 50.0 µM), 8.85%. Moreover, the growth inhibition is -8% in assay [3] (setting [7]); -19% in assay [3] (setting [8]); 2.65% in assay [3] (at 50.0 µM); 44% in assay [4] (setting [7]); 44% in assay [4] (setting [8]); -3% in assay [4] (at 50.0 µM). In addition, the growth inhibition is 9% in assay [5] (setting [7]); 3% in assay [5] (setting [8]); -4.65% in assay [5] (at 50.0 µM); -1% in assay [6] (setting [7]); -9% in assay [6] (setting [8]); 33.5% in assay [6] (at 50.0 µM).
For the compound `CC[N+](C)(CC)CCCOC(=O)c1ccccc1Oc1ccc(C)cc1`, the growth inhibition in assay [1] (setting [7]) was 1%; in assay [1] (setting [8]) it was 0%; in assay [1] (at 50.0 µM) it was 75.5% (active); in assay [2] (setting [7]), -17%; in assay [2] (setting [8]), -8%; in assay [2] (at 50.0 µM) it was 13.8%. Besides, the growth inhibition in assay [3] (setting [7]) is -9%; in assay [3] (setting [8]), -7%; in assay [3] (at 50.0 µM), 21.9%; in assay [4] (setting [7]), -4%; in assay [4] (setting [8]), -6%; in assay [4] (at 50.0 µM), -0.85%. For the same compound, the growth inhibition in assay [5] (setting [7]) is 2%; in assay [5] (setting [8]), 42%; in assay [5] (at 50.0 µM), 12.8%; in assay [6] (setting [7]) it was 15%; in assay [6] (setting [8]) it was 3%; in assay [6] (at 50.0 µM), 14.9%.
On to `CC(=O)Oc1ccc(/C=C/c2ccncc2)cc1`, for which the growth inhibition in assay [1] (setting [7]) was -164%; in assay [1] (setting [8]), -78%; in assay [1] (at 50.0 µM), 67.8%; in assay [2] (setting [7]), -47%; in assay [2] (setting [8]), -33%; in assay [2] (at 50.0 µM) it was 44%. Further, the growth inhibition in assay [3] (setting [7]) was -65%; in assay [3] (setting [8]), 7%; in assay [3] (at 50.0 µM), 60%; in assay [4] (setting [7]), -58%; in assay [4] (setting [8]), -32%; in assay [4] (at 50.0 µM), 50.1%. The growth inhibition was -58% in assay [5] (setting [7]); 6% in assay [5] (setting [8]); 84.7% (active) in assay [5] (at 50.0 µM); -157% in assay [6] (setting [7]); -69% in assay [6] (setting [8]); 48.2% in assay [6] (at 50.0 µM).
Regarding `CCOC(=O)C(C#N)NC(C)=O` (configuration not stated), the growth inhibition in assay [1] (setting [7]) was 3%; in assay [1] (setting [8]), 1%; in assay [1] (at 50.0 µM), 68%; in assay [2] (setting [7]) it was 0%; in assay [2] (setting [8]), 1%; in assay [2] (at 50.0 µM), 49.3%. Further, the growth inhibition was 0% in assay [3] (setting [7]); 1% in assay [3] (setting [8]); 75.4% (active) in assay [3] (at 50.0 µM); -1% in assay [4] (setting [7]); 0% in assay [4] (setting [8]); 3.05% in assay [4] (at 50.0 µM). Moreover, the growth inhibition in assay [5] (setting [7]) was 0%; in assay [5] (setting [8]) it was -5%; in assay [5] (at 50.0 µM), 69%; in assay [6] (setting [7]) it was 3%; in assay [6] (setting [8]), 3%; in assay [6] (at 50.0 µM), 57.8%.
